Structures are written as SMILES. The whole screen tested about 2,400 compounds, of which about 220 (9.2%) were called active. The sample as a whole holds a higher share of actives than the screen did. Unmarked numbers belong to inactive results.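 The calls were made as follows: active = signal change above the mean of dofetilide-free buffer controls plus 3 SD, so a positive margin; inactive = the rest.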

Consider 32 molecules from PubChem BioAssay AID1839 (Johns Hopkins Ion Channel Center, 2009).

The nature of the assay: thallium signal changes without hERG – cell-based, CHO-K1 parental line, FluxOR thallium flux, counter-screen for hERG block protection project, confirmation (AID 1839).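 Also: compounds applied alone with no dofetilide to cells lacking hERG.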 Particulars: CHO-K1 parental cells, FluxOR thallium flux fluorescence; at 10 µM.
Regarding `COc1ccc(/C=C/C(=O)Nc2ccccc2C(=O)O)cc1`, the signal change vs control minus 3*SD hit threshold (margin above threshold, higher = more increase) was -18.6%.

Consider `CCCN1C(=O)/C(=C/c2ccc(C)s2)NC1=S`, for which the signal change vs control minus 3*SD hit threshold (margin above threshold, higher = more increase) is 33.6% (active). Under `S=c1[nH]nc(-c2ccc(Cl)cc2)n1Cc1ccccc1` stands -36.8%; under `COc1ccccc1C(=O)NNC(=O)C(=O)Nc1ccc(C)c(Cl)c1`, 55.4% (active); under `CCCN1C(=O)/C(=C/c2ccc3c(c2)OCO3)NC1=S`, -21.2%. As for `CSC(=S)N/N=C/c1ccccc1`, the signal change vs control minus 3*SD hit threshold (margin above threshold, higher = more increase) is 18.1% (active).

On to `CSC(=S)N/N=C(\C)c1ccccc1`, for which the signal change vs control minus 3*SD hit threshold (margin above threshold, higher = more increase) is 15.8% (active). Turning to `Cc1ccc(O)c(C(=O)CC(=O)c2ccccc2Cl)c1`, the signal change vs control minus 3*SD hit threshold (margin above threshold, higher = more increase) was -27.9%. Under `CCc1ccc(NC(=S)NC(=O)c2c(-c3ccccc3Cl)noc2C)cc1` stands -32.8%; under `CN1C(=O)/C(=N\OC(=O)c2cccc3ccccc23)c2ccccc21`, -18.7%; under `O=C(NC(=S)NCCc1ccccc1)c1cccc(Cl)c1`, -28.3%. For `CC(C)CC(=O)Nc1nc(=S)ss1` the value was -30.3%.

As to `CC/C(=N\NC(=O)c1nnn(-c2nonc2N)c1-c1cccs1)c1ccccc1`, the signal change vs control minus 3*SD hit threshold (margin above threshold, higher = more increase) is -25.4%. `O=C(Nc1ccc(Cl)cc1)Nn1cnnc1`: the signal change vs control minus 3*SD hit threshold (margin above threshold, higher = more increase) was -19.6%. For `Oc1c(Br)cc(Br)cc1C=Nc1ccc2[nH]ncc2c1` the value was 11% (active); for `Clc1cccc(OCCCN2CCCC2)c1Cl`, -24.8%; for `CC(=O)Nc1ccccc1C(=O)C(=O)Nc1ccccc1`, -32.8%. Under `CC1CCCCC1NC(=S)NC(=O)c1sc2ccccc2c1Cl` (configuration not stated) stands -26.5%; under `Cc1ccc2nsnc2c1S(=O)(=O)Nc1cccc2nsnc12`, -18.7%. For `Cc1nc(NCCc2ccc(S(N)(=O)=O)cc2)c2c(C)c(C)sc2n1` the value was -24.9%; for `CC(=O)c1c(NC(=O)c2ccccc2)[nH]c(-c2ccccc2)nc1=S`, -26.3%; for `Cn1c(=O)c2sc3c(c2n(CC(=O)Nc2ccccc2)c1=O)COC(C)(C)C3`, -33%. Consider `Cc1ccc(OCc2ccoc2C(=O)O)cc1C`, for which the signal change vs control minus 3*SD hit threshold (margin above threshold, higher = more increase) is -4.5%. For the molecule `CCn1ncc(Cl)c1C(=O)NC(=S)Nc1ccccc1Br`, the signal change vs control minus 3*SD hit threshold (margin above threshold, higher = more increase) was -0.1%. With `CCOC(=O)C1=C(O)/C(=C/c2ccc(OCC(=O)O)c(OC)c2)SC1=Nc1ccc(OCC)cc1`, the signal change vs control minus 3*SD hit threshold (margin above threshold, higher = more increase) was -28.1%. Under `COC(=O)n1c(=S)oc2cc(Cl)ccc21` stands -22.1%. `COc1cccc(C(=O)NNC(=O)C(=O)Nc2ccc(OC)cc2OC)c1`: the signal change vs control minus 3*SD hit threshold (margin above threshold, higher = more increase) was -6.2%. Under `Cn1c(O)c(N=Nc2nc(-c3ccccc3)cs2)c2ccccc21` stands 31.7% (active). `S=c1nc(C2CC2)[nH]c2ccccc12`: the signal change vs control minus 3*SD hit threshold (margin above threshold, higher = more increase) is -0.5%. For `COc1cccc(C(=O)NNC(=O)C(=O)Nc2ccc(C)cc2)c1` the value was 28.8% (active); for `Cc1ccc(C)c2sc(NC(=O)c3nc4ccccc4s3)nc12`, -20.2%; for `Cc1csc(NC(=S)NC(=O)c2ccccc2)n1`, -14.7%.
